# Compounds with a hit are over-represented: about 6.7% of the library has one in this group of screens.
# FBA Mtb inh – inhibitors of M. tuberculosis fructose-bisphosphate aldolase; P9WQA3; purified M. tuberculosis FBA, fluorescence read-out; inhibition, % at 1 µM; 2.3% of 360,000 active; AID 588726; in the data active means inhibition above about 27%;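 further: 0% = vehicle and 100% = reference inhibitor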
# BoNT F protease – BoNT F light chain protease inhibition; inhibition, % at 10 µM; Multiplex microsphere protease cleavage assay, flow cytometry; 0.22% of 360,000 active; in the data active means inhibition above about 35%, passing the limit was not always enough; further: plate controls were buffer without enzyme for full effect and enzyme alone for no effect
# Autofluor counter – flagged as autofluorescent in microsphere protease counterscreen | compound autofluorescence counterscreen, microsphere flow cytometry; hits give high values | fluorescence intensity (test concentration not listed) | 3.1% of 360,000 active | AID 624483; in the data active means fluorescence intensity above about 16000
# Anthrax LF inh2 – blocks Bacillus anthracis lethal factor protease | inhibition, % at 10 µM | multiplex microsphere protease cleavage assay, LF | 0.12% of 360,000 active; further: plate controls were buffer without enzyme for full effect and enzyme alone for no effect
# Target sequence (P15917 whole entry, looked up): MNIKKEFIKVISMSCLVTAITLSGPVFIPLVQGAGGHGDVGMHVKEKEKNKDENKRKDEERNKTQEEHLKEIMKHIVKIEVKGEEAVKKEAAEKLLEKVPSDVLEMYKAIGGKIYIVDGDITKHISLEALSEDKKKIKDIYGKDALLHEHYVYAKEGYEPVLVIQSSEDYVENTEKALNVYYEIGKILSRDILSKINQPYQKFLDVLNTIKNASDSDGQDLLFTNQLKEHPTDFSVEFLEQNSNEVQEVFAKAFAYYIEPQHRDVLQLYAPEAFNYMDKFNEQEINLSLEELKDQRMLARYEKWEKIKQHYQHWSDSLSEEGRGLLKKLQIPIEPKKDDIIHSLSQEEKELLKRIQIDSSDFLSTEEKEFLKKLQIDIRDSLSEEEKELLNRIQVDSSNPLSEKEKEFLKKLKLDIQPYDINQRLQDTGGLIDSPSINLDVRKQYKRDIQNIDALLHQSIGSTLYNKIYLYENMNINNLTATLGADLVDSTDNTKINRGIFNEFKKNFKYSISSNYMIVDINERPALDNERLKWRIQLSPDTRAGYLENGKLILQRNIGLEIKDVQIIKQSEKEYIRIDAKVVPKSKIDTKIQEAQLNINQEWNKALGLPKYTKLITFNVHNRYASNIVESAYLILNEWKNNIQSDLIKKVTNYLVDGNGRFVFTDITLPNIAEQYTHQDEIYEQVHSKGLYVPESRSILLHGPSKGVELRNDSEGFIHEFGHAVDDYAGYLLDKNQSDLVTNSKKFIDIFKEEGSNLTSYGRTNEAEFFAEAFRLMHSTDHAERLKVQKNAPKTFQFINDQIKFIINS
# BoNT A protease – BoNT A light chain protease inhibition; 0.17% of 360,000 active; multiplex microsphere protease substrate cleavage, flow cytometry; AID 588499; inhibition, % at 10 µM; further: plate controls were buffer without enzyme for full effect and enzyme alone for no effect
# GDH-TPI counter-1 – counter-screen for M. tuberculosis FBA inhibitors: GDH-TPI coupled enzymes; GDH-TPI coupled enzyme counterscreen, NADH absorbance; inhibition, % at 4.8 µM; 1.2% of 360,000 active; AID 588335; in the data active means inhibition above about 30%;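 further: 0% = DMSO wells and 100% = wells lacking the enzyme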
# Mtb FBA inh conf – Mtb FBA inhibition, confirmed; shares compounds with FBA Mtb inh; 78% of 5,600 active; purified M. tuberculosis FBA, fluorescence read-out; inhibition, % at 1 µM; in the data active means inhibition above about 27%;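 further: 0% = vehicle wells and 100% = reference inhibitor wells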
# GDH-TPI counter-2 – inhibits GDH-TPI coupling enzymes, flagging Mtb FBA hits | shares compounds with FBA Mtb inh | GDH-TPI coupled enzyme counterscreen, fluorescence | inhibition, % at 1 µM | 81% of 5,600 active; in the data active means inhibition above about 10%
# An asterisk follows results filed as active; ? = inconclusive; . = no result shown; + = active, no number. Unless noted, no stated cut-off is given here; in the data, active means inhibition above about 30%; inconclusive means no clear call, values can overlap the other calls; inactive means below that.
SMILES,FBA Mtb inh,BoNT F protease,Autofluor counter,Anthrax LF inh2,BoNT A protease,GDH-TPI counter-1,Mtb FBA inh conf,GDH-TPI counter-2
O=C(COc1ccc2ccc(=O)oc2c1)NC1CCCCC1,32*,-17,4204,-3,-2,32*,105*,74*
O=[N+]([O-])c1ccc2c(c1)S(=O)c1ccccc1-2 (stereo unspecified),27*,-2,4517,6,0,26,147*,110*
COc1cc(S(=O)(=O)Nc2ccc(C)cc2)ccc1N=Cc1c(C)c(C#N)c(=O)n(C)c1O,-3,3,4407,2,0,20,.,.
COc1cccc(N2CCC(N3CCN(C)C(CCO)C3)CC2)c1 (stereo unspecified),0,?,3528,5,-2,7,.,.
O=c1oc2ccccc2cc1-c1ccc(O)cc1O,3,-4,2641,1,0,23,.,.
CCS(=O)(=O)N1CCCC(C(=O)NCCc2ccc(C)cc2)C1 (stereo unspecified),3,-5,9619,-4,-1,0,.,.
CCCC(=O)OC1CC(C)N(C(=O)c2ccccc2)c2ccc(C)cc21 (stereo unspecified),0,5,3289,4,0,3,.,.
Nc1nonc1C(=O)NCCN=Cc1ccccc1O,1,0,3188,2,-1,6,.,.
Cc1c(NC(=O)c2ccccc2NC(=O)c2ccccc2)cccc1C(=O)O,1,2,3436,4,0,16,.,.
Cn1cccc1CC(=O)N/N=C/C=C/c1ccccc1,-3,1,2507,-5,0,20,.,.
O=C(NCc1ccco1)c1cc2nc(-c3cccs3)cc(C(F)(F)F)n2n1,37*,2,15672,-3,2,21,3,-1
CCOC(=O)CNC(=O)CSc1nnc(-c2ccccc2)n1Cc1ccco1,98*,?,3939,4,1,-6,50*,39*
O=C(NCc1ccco1)c1ccc2c(c1)N(Cc1ccccc1)CCS2,51*,-11,4121,4,-1,21,115*,82*
Cc1ccc(-c2nc(CS(=O)CC(=O)NC3CC3)c(C)o2)cc1 (stereo unspecified),0,3,5185,0,-1,-3,.,.
COc1ccc(-c2cnc3c(c2)CCC3(C#N)C#N)cc1,58*,1,10042,-4,0,7,50*,33*
CCCCN1/C(=C/c2ccc3ccccc3[n+]2CC)Sc2ccccc21,-6,0,13406,20,24,-5,.,.
COC(=O)CNC(=O)COC(=O)c1cc(Cl)cc(Cl)c1N,110*,14,4153,1,0,-3,+,+
CCCCCCSc1cc(-c2nc3ccc(C)cn3c2NCc2ccccc2)ccc1OC,28*,-5,2527,4,3,11,188*,136*
CCCC(=O)N1CCN(c2nc(CC(C)C)c3c(c2C#N)CCC3)CC1,32*,-34,4813,-4,-1,9,159*,120*
CCCCCn1c(N)c(C#N)c2nc3ccccc3nc21,111*,1,12767,0,2,21,-3,-5
Cc1ccc(CNC(=O)c2sccc2-n2cccc2)cc1,1,-1,2475,5,-1,10,.,.
CCN1CCN(S(=O)(=O)c2ccc3c4c(cccc24)C(=O)N3CC)CC1,29*,11,?,-2,2,1,158*,149*
CNc1ccccc1C(=O)OC(C)C(=O)Nc1ccc(S(=O)(=O)N2CCCC2)cc1 (stereo unspecified),39*,12,6501,-5,0,-1,-2,-4
Cc1ccnc(NC(c2ccccc2)c2ccc3cccnc3c2O)c1 (stereo unspecified),-2,-10,3732,0,0,4,.,.
O=C(Cc1ccc(Cl)cc1)c1ccc(O)cc1,-3,-3,6650,4,-1,8,.,.
SMILES,FBA Mtb inh,BoNT F protease,Autofluor counter,Anthrax LF inh2,BoNT A protease,GDH-TPI counter-1,Mtb FBA inh conf,GDH-TPI counter-2
CN(C)c1ccc(/C=N\NC(=O)CC#N)cc1,30*,-4,4583,-2,1,35*,12,3
Cc1ccc(S(=O)(=O)N(CC(O)CN2CCCCC2)c2ccccc2)cc1 (stereo unspecified),-3,-12,5832,-2,0,0,.,.
COc1ccc2c3c([nH]c2c1)C(C)=NCC3,19,-122,7236,-74,17,22,.,.
C[C@@H](O)CNC(=O)c1[nH]cnc1C(=O)N[C@H](C)c1ccccc1,0,0,3270,-2,0,-1,.,.
CC1CCN(C(=O)c2ccc(-c3ccccc3Cl)o2)CC1,4,-12,?,4,-2,12,.,.
Cc1ccc(NC(=O)Cn2nc(C)c([N+](=O)[O-])c2C)cc1C,36*,-3,4319,-3,0,-2,-5,-6
O=C(Nc1ccccc1)C1Cc2c(-c3ccc4c(c3)OCO4)ccnc2O1 (stereo unspecified),46*,-3,3480,0,0,7,143*,146*
CCc1cc(=O)oc2cc(C)cc(OCC(=O)NCCN3CCOCC3)c12,61*,1,4157,-6,-1,10,52*,66*
CCOC(=O)c1cn(Cc2ccc(Cl)cc2Cl)c2cc(C)nn2c1=O,29*,-7,4515,5,0,4,72*,59*
CCOC(=O)C1CCN(C(=O)Nc2ccc3snnc3c2)CC1,10,3,9263,-4,1,7,.,.
Cc1ccc(C(=O)Nc2cccc(-c3cnc4ccccc4n3)c2)cc1,-3,3,5719,2,2,24,.,.
Cc1ccc(-c2nc3cc(NC(=O)C(C)C)ccc3o2)cc1C,45*,-2,24088*,0,0,18,50*,35*
CC(=O)NCCc1nc2cc(NC(=O)c3ccc(F)cc3)ccc2n1C,0,4,3545,10,-1,-3,.,.
COc1ccc(C2=NN3C(C2)c2ccccc2OC3c2cccs2)cc1 (stereo unspecified),60*,-3,4648,-8,-1,4,28*,23*
COc1ccc(NC(=O)C2CCN(c3cc(C)nc(-c4ccccc4)n3)CC2)cc1,0,?,3962,0,0,3,.,.
COc1ccc(OCc2cc(C(=O)N3CCCC(OC)C3)no2)c2ccccc12 (stereo unspecified),-1,-6,5638,-4,1,-8,.,.
O=C(CSc1nc2ccccc2c(=O)[nH]1)Nc1ccccc1N1CCOCC1,33*,0,3329,-6,0,6,97*,77*
CCCc1nc2ccc(C)cn2c1Cc1cccc(Cl)c1,27*,0,6197,4,1,.,+,168*
CCCc1cc(C(=O)OC)c(NC(=O)CCCC(=O)O)s1,3,-2,4683,3,0,1,.,.

# Bioassay records deposited in PubChem BioAssay by several laboratories.
